# Reference: PubChem BioAssay AID720504 (National Center for Advancing Translational Sciences (NCATS), 2013)
# The whole screen tested about 360,000 compounds, of which about 10,000 (2.8%) were called active. About 4% were inconclusive and are not listed. The entries come from a sample that favours actives as a whole. A number with no mark means an inactive call. Calls come from the whole dose curve; as a rule, active = well fitted inhibition curve with a large enough effect; inconclusive = small, poorly fitted or top-dose-only effect; inactive = flat fitted curve, though single readings scatter.
# Target: Serine/threonine-protein kinase PLK1 (Homo sapiens) (UniProt P53350)
# Test: qHTS for Inhibitors of PLK1-PDB (polo-like kinase 1 - polo-box domain): Primary Screen; note: nearly all actives have a fitted effect of over 65% in size; for max response, negative = inhibition: series mostly up to about 57 µM
# Conditions: Plk1 PBD binding of FITC phosphopeptide, fluorescence polarization
# % is set by controls: 0 for no effect and ±100 for the full control effect; potency is the fitted concentration of half-maximal effect.
# Chain of Serine/threonine-protein kinase PLK1 (Homo sapiens) (P53350 whole entry, looked up, the tested form may be a part): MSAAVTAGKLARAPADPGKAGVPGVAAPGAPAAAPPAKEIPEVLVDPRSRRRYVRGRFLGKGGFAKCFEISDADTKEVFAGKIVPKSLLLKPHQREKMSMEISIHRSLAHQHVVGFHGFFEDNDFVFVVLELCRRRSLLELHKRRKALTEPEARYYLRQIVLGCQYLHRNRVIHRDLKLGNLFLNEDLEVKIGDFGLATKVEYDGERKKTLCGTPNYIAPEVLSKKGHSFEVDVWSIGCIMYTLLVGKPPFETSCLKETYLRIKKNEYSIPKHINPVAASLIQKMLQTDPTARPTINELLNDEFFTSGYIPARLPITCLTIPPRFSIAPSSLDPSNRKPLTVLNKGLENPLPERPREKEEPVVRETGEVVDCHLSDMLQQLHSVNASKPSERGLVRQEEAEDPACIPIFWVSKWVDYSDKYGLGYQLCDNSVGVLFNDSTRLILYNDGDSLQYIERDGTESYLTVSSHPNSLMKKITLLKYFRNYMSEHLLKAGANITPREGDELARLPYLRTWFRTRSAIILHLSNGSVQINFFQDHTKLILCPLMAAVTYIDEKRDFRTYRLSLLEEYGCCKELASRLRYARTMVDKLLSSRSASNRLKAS
SMILES,"max response, negative = inhibition",Potency
COc1ccc(S(=O)(=O)N(C)C)cc1NC(=O)COC(=O)c1n[nH]c2ccccc12,-0.239%,–
CCOC(=O)c1cc2cc(OC)ccc2n1C1CCN(C)CC1,-4.75%,–
COc1cccc(-c2cnc3c(NC(C)=O)cc(-c4cc(F)ccc4OC)cn23)c1,-5.58%,–
N#CCCC(C#N)(c1cccnc1)N1CCOCC1 (stereo not drawn),-8.09%,–
COC(=O)c1nc(NC(=O)c2ccc(Cl)cc2)n[nH]1,–,26.7 µM (active)
Cc1noc(C)c1-c1ccc(C(=O)NCc2ccncc2)c2occc12,-3.63%,–
CC(=O)NN=C(C)c1ccc(NC(=O)C2CC2)cc1,-11.2%,–
COC(=O)[C@]12CCCCC=C1N(CCC1=CCCCC1)C(=O)[C@H](CC(=O)N1CCSCC1)C2,-4.1%,–
CC(C)C1CC2=C(C(=O)OC(C)(C)O2)C(c2ccc(F)cc2)O1 (stereo not drawn),2.13%,–
COc1cccc(-c2cc3nc(NCc4ccccc4OC)n(C)c(=O)c3s2)c1,3.07%,–
CSC1=NN(c2ccccc2)CN(c2ccccc2)N1C,3.5%,–
O=C(O)CCCC(=O)N1N=C(c2ccco2)CC1c1ccco1 (stereo not drawn),-14%,–
Cc1cccc(C)c1NC(=O)C1CCCN1C(=O)OC(C)(C)C (stereo not drawn),–,23.8 µM (active)
O=S(=O)(NC1CCCCC1N1CCC(O)CC1)c1ccc(Cl)cc1 (stereo not drawn),-6.48%,–
CCOC(=O)C1(C)CCCN(C(=O)c2ccc(F)c(Cl)c2)C1 (stereo not drawn),-9.56%,–
O=C(OCc1cn([C@H]2C[C@H](c3ccccc3)N(C(=O)c3cccs3)C[C@@H]2O)nn1)c1ccccc1,-2.46%,–
COc1ccc(-c2[nH]ncc2/C=N/NC(=O)c2cc(Br)ccc2O)c(OC)c1,–,26.7 µM (active)
Cc1ccc(CS(=O)(=O)c2ncc(Cl)c(C(=O)Nc3nnc(C)s3)n2)cc1,-16.3%,–
Cc1ccccc1S(=O)(=O)NC(=O)C1(C)CCN1C(=O)Cc1ccc(Cl)cc1Cl (stereo not drawn),-14.1%,–
COc1cccc(CSc2nc3nc(C)cc(C)n3n2)c1,-14.8%,–
COC(=O)Cc1ccc(OC2(C)CCN(Cc3ccc4c(c3)OCCO4)C2)cc1 (stereo not drawn),-7.87%,–
Nc1nc2c(ncn2[C@@H]2O[C@H](CNS(=O)(=O)N3CCc4ccccc4C3)[C@@H](O)[C@H]2O)c(=O)[nH]1,-3.21%,–
CCOC(=O)c1sc(=S)n(-c2cccc(OC)c2)c1N,–,14.1 µM (active)
O=C1C=CC(=O)N1c1ccc(N2CCCCC2)cc1,–,3.36 µM (active)

SMILES,"max response, negative = inhibition",Potency
CC(C)C[C@H]1CNC(=S)N1C[C@H]1CCCN1C[C@H](Cc1ccc(O)cc1)N1C[C@H](Cc2ccc(O)cc2)N(CC2CCCCC2)C1=S,1.95%,–
COc1ccc(S(=O)(=O)Nc2ccc(O)c(Sc3nc4ccccc4s3)c2)cc1,–,16.8 µM (active)
Cc1ccc(CN2CC(N3CCC(Cc4ccccc4)CC3)CS2(=O)=O)cc1 (stereo not drawn),-6.9%,–
O=C(OCc1ccc([N+](=O)[O-])cc1)C1CC(=O)N(Cc2ccccc2Cl)C1 (stereo not drawn),–,29.9 µM (active)
CCN(CC)CCn1c2c(c(SCC(=O)Nc3nc4ccccc4s3)nc1=O)CCCC2,-2.27%,–
CNC(=O)Nc1cc(C(C)(C)C)no1,–,10.6 µM (active)
CC(=O)N1c2ccc(S(=O)(=O)NCCC(=O)N(C)C3CCCCC3)cc2CC1C (stereo not drawn),–,2.99 µM (active)
C[C@@H]1CN([C@H](C)CO)S(=O)(=O)c2ccc(C#CC3CCCCC3)cc2O[C@H]1CN(C)C(=O)Cc1ccncc1,8.88%,–
COc1ccc(CCCNC(=O)C2Cc3c(-c4cccc(C(N)=O)c4)ccnc3O2)cc1 (stereo not drawn),-3.93%,–
CCn1c(COc2c(C)cccc2C)nnc1SCc1nc2ccccc2c(=O)[nH]1,-11.4%,–
C[C@@H]1CN([C@H](C)CO)C(=O)CCCn2nncc2CO[C@@H]1CN(C)C(=O)OCc1ccccc1,-21.8%,–
COc1ccc(NC(=O)N(C)C[C@H]2Oc3ncc(C#C[C@@H](C)O)cc3C(=O)N([C@H](C)CO)C[C@H]2C)cc1,-0.325%,–
O=C(CCN1CCN(C/C=C/c2ccccc2)CC1)Nc1ccccc1Cl,-3.16%,–
OCCC#Cc1ccc(N2C(c3ccsc3)=Cc3ccc(F)cc3C2c2c[nH]c3ccccc23)cc1 (stereo not drawn),-1.41%,–
CN1OC[C@@H]2CN[C@H](c3ccc(-c4ccccc4)cc3)C[C@@H]21,5.71%,–
COCCNC(=O)CSc1nc(N)c(NC(=O)c2ccco2)c(=O)[nH]1,-1.47%,–
Cc1ccnc(NS(=O)(=O)c2ccc(NC(=O)c3oc4ccccc4c3C)cc2)n1,-5.87%,–
CCN1/C(=C/C(=S)Nc2ccccc2)Sc2ccccc21,–,21.2 µM (active)
Cc1ccc(S(=O)(=O)/N=S(\C)C(C)C)cc1 (stereo not drawn),–,26.7 µM (active)
CC1=NN(C(=O)Cc2ccc(C)cc2)C(O)(c2cccnc2)C1 (stereo not drawn),–,23.8 µM (active)
CC1=C(C(=O)N(C(C)C)C(C)C)CC(CC(=O)NCC2CCCCC2)C(=O)N1Cc1ccccc1 (stereo not drawn),-4.13%,–
COc1ccc(-c2cc3c(c4c2ccn4C)C2CCC3C2)cn1 (stereo not drawn),-0.384%,–
Cc1ccc(S(=O)(=O)N[C@H]2CCC[C@@H]2O)cc1,-13.6%,–
COc1ccc(-n2c(C)cc(C(=O)COC(=O)c3cc(OC)c(OC)cc3NC(=O)c3cccs3)c2C)cc1,-3.08%,–

SMILES,"max response, negative = inhibition",Potency
Cc1c(NC(=O)c2coc(=O)c(Br)c2)c(=O)n(-c2ccccc2)n1C,-12.4%,–
Cc1cc(C)nc(S/C=C/C(=O)c2ccccc2)n1,–,2.99 µM (active)
CCn1c(SCC(=O)N/N=C/c2ccccc2OCC(=O)O)nnc1-c1ccc(C(C)(C)C)cc1,5.13%,–
CCCCn1c(SCC(=O)NCCc2ccc(OC)c(OC)c2)nc2c1c(=O)n(C)c(=O)n2C,-1.04%,–
CCc1nc2ccc(C(=O)N(C)Cc3ccco3)cn2c1N(C)C(=O)Cc1ccccc1,-2.7%,–
CC1(C(=O)Nc2cccnc2)Cc2c(-c3ccccc3)ccnc2O1 (stereo not drawn),-6.2%,–
COc1ccc(C(=O)N2CCC(C(=O)Nc3ccc(C)cc3)CC2)cc1,–,3.36 µM (active)
Nc1nc(SCC(=O)Nc2ccc(Cl)c([N+](=O)[O-])c2)n[nH]1,-3.6%,–
O=C(NCc1cccnc1)c1ccc2nc([C@@H]3O[C@H](CO)[C@H](O)[C@H](O)[C@H]3O)[nH]c2c1,-4.09%,–
Cc1cc(C)c(-c2c(O)c3ccccc3n(C)c2=O)c(C)c1,-5.02%,–
O=C(NC(c1ccc(Cl)cc1)c1cnccn1)C1CCN(Cc2ccc(Cl)cc2)CC1 (stereo not drawn),2.32%,–
CC1(C(=O)NCc2ccccc2)CSCC(=O)N1CCCN1CCOCC1 (stereo not drawn),6.34%,–
CC(=O)Nc1cccc(-c2cc(NC=O)c3ncc(-c4ccc(F)c(Cl)c4)n3c2)c1,-21.6%,–
CCCCCCN1CCN(C2CN(Cc3cn(Cc4ccc(F)cc4)nn3)S(=O)(=O)C2)CC1 (stereo not drawn),3.67%,–
CN(Cc1ccccc1)C(=O)[C@@H]1CCCN1C(=O)[C@@H]1CCCN1C(=O)c1c(F)cccc1F,-9.51%,–
COc1ccc([C@H]2CC(=O)C[C@@H](CCn3cc(CC4CCCC4)nn3)O2)cc1,2.62%,–
CCC(C(=O)Nc1c(C)cccc1C)n1c(-c2cc(C)cs2)nc2ccccc21 (stereo not drawn),-9.18%,–
CCOC(=O)N1C(=O)C[C@](Sc2ccc(C)cc2)(C(=O)OC)[C@H]1c1ccccc1,-3.98%,–
Cc1c(C(=O)c2cccc([N+](=O)[O-])c2)c2ccccn2c1CCC#N,-8.17%,–
CCOC(=O)C(Sc1ncc(C#N)c(N)n1)C(C)C (stereo not drawn),–,11.9 µM (active)
CCCS(=O)(=O)NC(=O)C1(C)CCCN(C(=O)c2cc(C)on2)C1 (stereo not drawn),-2.32%,–
O=C(Nc1nccs1)C1CCCN1S(=O)(=O)c1cccc2cccnc12 (stereo not drawn),–,26.7 µM (active)
COc1ccc(CNC(=O)COC(=O)C2=Cc3ccccc3OC2)cc1,–,13.4 µM (active)
CCN(CC(=O)Nc1cccc(S(=O)(=O)N2CCCCC2)c1)Cc1ccccc1,1.36%,–

SMILES,"max response, negative = inhibition",Potency
N#Cc1ccc(OCC(=O)Nc2nc(-c3ccccn3)cs2)cc1,–,8.44 µM (active)
O=C(O)C1CCCN1c1nc(Cl)ccc1[N+](=O)[O-] (stereo not drawn),-5.29%,–
CN(C)CCOc1cccc(Br)c1,-4.17%,–
CCOC(=O)C(=Cc1ccccc1)C(=O)c1ccccc1,-10.7%,–
Cc1sc2ncn(CC(=O)NCCCC(=O)NCc3ccc(F)cc3)c(=O)c2c1C,-9.91%,–
COc1ccc(CC(=O)NCc2nnc(SCC(=O)Nc3ncc(C)s3)n2C)cc1,–,13.4 µM (active)
COC(=O)Cc1ccc(NC(=S)NCc2ccccc2)cc1,-14.7%,–
CC1(C(=O)NS(=O)(=O)c2cccc(F)c2)CCN1C(=O)c1cccc2ccccc12 (stereo not drawn),-0.565%,–
O=C(Nc1ccc2c(c1)OCCO2)C1c2ccccc2OCC(=O)N1Cc1ccccn1 (stereo not drawn),-7.8%,–
O=c1cc(CN2CCCCCCC2)c2c(ccc3ccccc32)o1,-3.34%,–
c1nc(COc2nsnc2N2CCOCC2)cs1,-14.8%,–
COc1ccc(NS(=O)(=O)c2ccc3oc(SCC(N)=O)nc3c2)cc1,-0.392%,–
COc1ccc(C(CNC(=O)c2ccc(OCc3cscn3)cc2)N2CCCC2)cc1 (stereo not drawn),3.78%,–
O=C(Nc1ccc2c(c1)[C@@H]1C[C@@H](CC(=O)N3CCCCC3)O[C@@H](CO)[C@@H]1O2)NC1CCCCC1,2.32%,–
CC1(C(=O)NCc2ccc3c(c2)OCO3)CCN1C(=O)Cc1cccc2ccccc12 (stereo not drawn),-5.76%,–
CN1OC[C@@H]2CN(C(=O)c3cccc4ccccc34)[C@H](c3ccc(N4CCCCC4)cc3)C[C@@H]21,-3.91%,–
COc1ccc(-n2ncc3c(SCC(=O)NNC(C)=O)ncnc32)cc1,4.95%,–
CCCS(=O)(=O)NC(=O)C1(C)CCCN(C(=O)c2ccnc(Cl)c2)C1 (stereo not drawn),3.92%,–
COCCCNC(NC(=O)c1ccc(OC)cc1)C(Cl)(Cl)Cl (stereo not drawn),5.66%,–
S=c1[nH]nc(-c2cccs2)n1/N=C/c1cn(-c2ccccc2)nc1-c1ccc(Cl)cc1,-14.4%,–
O=C1CCC(C(=O)OCC(=O)Nc2ccc(OC(F)F)cc2)=NN1,-4.05%,–
